Assay outcomes from PubChem BioAssay.
Only some compounds are listed: those with a hit (about 4.8% of all), similar ones and a draw of the others.
ATXN viability = reduces viability in counter-screen for ATXN expression inhibitors. S2 cells (HEK-293 line with an ATXN2-luciferase reporter) viability, CellTiter-Fluor protease fluorescence, 24 h. Potency, µM (series often up to 56.7 µM), most hits filed as cytotoxic. actives 0.49% (n = 400,000); further: potency means the concentration at half of the fitted maximal effect; nearly all actives have a fitted effect of over 40% in size
DRD3 antagonist = antagonists of human D3 dopamine receptor; max response, negative = inhibition, %; P35462; actives 2.5% (n = 360,000); D3R cells, DiscoveRx beta-arrestin luminescence, antagonist mode; hits give low values; in the data active means max response below about -50%; inconclusive means no clear call, values can overlap the other calls; further: on the % scale 0 is the no-effect control and ±100 the full control effect
Target sequence (P35462 whole entry, looked up): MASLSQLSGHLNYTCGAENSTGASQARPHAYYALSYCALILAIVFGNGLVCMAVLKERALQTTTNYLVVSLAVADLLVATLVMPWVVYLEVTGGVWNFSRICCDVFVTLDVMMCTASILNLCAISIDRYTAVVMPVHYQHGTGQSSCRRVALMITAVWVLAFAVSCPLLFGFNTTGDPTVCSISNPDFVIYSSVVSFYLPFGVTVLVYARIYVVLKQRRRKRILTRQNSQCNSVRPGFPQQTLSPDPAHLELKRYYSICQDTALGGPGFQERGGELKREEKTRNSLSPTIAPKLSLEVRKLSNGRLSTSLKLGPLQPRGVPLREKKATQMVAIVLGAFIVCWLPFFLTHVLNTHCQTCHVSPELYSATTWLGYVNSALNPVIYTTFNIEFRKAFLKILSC
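Cells plated overnight at 1500 cells/well, then exposed to library compounds with dopamine controls for 90 minutes at 37 degrees C. DiscoveRx reagent added for 30–60 minutes at room temperature; luminescence read, quantitative HTS format.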
HepG2 tox = kills HepG2 cells in TGF-b inhibitor counter-screen. HepG2 CAGA-GFP viability, ATP luminescence, 18 h. Potency, µM (top dose mostly 46.1 µM), for inactives: top-dose activity change, negative = cytotoxicity, usual class: cytotoxic. actives 0.76% (n = 410,000); further: potency means the concentration at half of the fitted maximal effect
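HepG2 CAGA-GFP cells (1000/well, DMEM with 1% FBS) received compound, then TGF-beta at 500 pg/mL final, and were incubated 18 hours at 37 degrees C. Viability was read by CellTiter-Glo luminescence. Media-only wells were set as complete cell-killing and DMSO as no toxicity.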
D3 ag = activates the human D3 dopamine receptor; P35462; actives 0.58% (n = 410,000); max activation, %; AID 652048; D3R DiscoveRx beta-arrestin cells, luminescence, 90 min; in the data active means max activation above about 30%; further: 0% is about no effect
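Agonist mode: compounds and dopamine controls were applied to plated cells for 90 min at 37 degrees C after an overnight attachment at 1500 cells/well. Luminescent read-out followed 30 - 60 minutes at room temperature with DiscoveRx detection reagent.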
TGFb SMAD3 inh = inhibitors of TGF-b signaling. actives 1.2% (n = 410,000). AID 588855. HepG2 CAGA-GFP TGF-b/SMAD3 reporter, GFP fluorescence, 18 h; TGF-beta stimulated, 500 pg/mL final. Potency, µM (titrated, usually from 46.1 µM), for inactives: at the highest dose activity, negative = inhibition, hits mostly inhibitors; further: potency means the concentration at half of the fitted maximal effect; on the % scale 0 is the no-effect control and ±100 the full control effect; nearly all actives have a fitted effect of over 65% in size
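Smad-responsive CAGA-GFP expression was quantified in HEPG2 cells exposed to compounds and 500 pg/mL final TGF-beta for 18 h at 37 degrees C; unstimulated wells defined full inhibition.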
ATXN2 expr inh = reduces ATXN2 reporter expression in HEK-293 cells. HEK-293 ATXN2-luciferase reporter, luminescence, 24 h. Potency, µM (titrated, usually from 57 µM), inactives show at the top dose activity change, negative = inhibition, most hits filed as inhibitors. actives 0.72% (n = 360,000); further: potency means the concentration at half of the fitted maximal effect; on the % scale 0 is the no-effect control and ±100 the full control effect; nearly all actives have a fitted effect of over 55% in size
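ATXN2-luciferase reporter cells (luciferase flanked by upstream and downstream ATXN2 gene portions) were treated 24 h at 37 °C with compounds at up to 57 uM. SteadyGlo luminescence gave expression; GF-AFC fluorescence gave viability.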
Numbers without * were called inactive; i = inactive; ? = inconclusive; · = not tested or not shown; ! = not confirmed by another sample. Unless noted, the call rests on the fitted dose curve; in most records, active means well fitted curve in the direction sought with a large enough effect; inconclusive means small, poorly fitted or top-dose-only effect, or another doubt; inactive means no such curve, though single readings can be large; an effect the other way counts as inactive or inconclusive.

SMILES	ATXN viability	DRD3 antagonist	HepG2 tox	D3 ag	TGFb SMAD3 inh	ATXN2 expr inh
Cc1cccc(C)c1-n1nnnc1C1(C)CCC(=O)N1CCCn1ccnc1 (configuration not stated)	i	-26	·	-5	·	19%
O=C(Cc1ccccc1)N[C@@H]1c2ccccc2CC[C@@H]1OCc1ccccc1	i	-90*	-37%	-20	-20%	0%
CSc1cccc(CN2CCN(Cc3ccccc3)C(CCO)C2)c1 (configuration not stated)	i	-54*	-8%	0	12%	·
CCN(c1ccccc1)S(=O)(=O)c1ccc(C(=O)NCC(=O)Nc2ccc(F)c(F)c2F)cc1	i	-97*	-5%	-9	?	·
Nc1cc([N+](=O)[O-])cc(N)c1N	·	·	1%	·	-4%	·
O=C(NCCCN1CCN(c2ccccc2F)CC1)C1CCN(S(=O)(=O)N2CCOCC2)CC1	i	?	0%	26	17%	-10%
O=S(=O)(N=C1C=CC(=NS(=O)(=O)c2ccccc2)c2ccccc21)c1ccccc1	i	4	-117%	2	?	·
Cn1c2ccccc2c2cnn(CC(=O)NCCCN3CCN(c4ccccc4F)CC3)c(=O)c21	?	-90*	-18%	11	?	·
COc1cc(OC)cc(-c2c(C#Cc3ccsc3)c3cc(-c4ccc(N(C)C)nc4)ccc3n2C)c1	i	10	-4%	-3	7%	4%
COc1ccc2cc(-c3nc4ccc(C(=O)O)cc4[nH]3)c(=O)oc2c1	·	·	-2%	-1	-6%	?
COc1ccc(CCNC(=O)c2cc(-c3cccs3)on2)cc1OC	i	14	-20%	36*	-10%	?
Cc1cc(N/N=C/c2ccc(O)cc2O)nc(-n2nc(C)cc2C)n1	?	-122*	-43%	-28	-26%	?
Cc1ccc(NC(=O)CN2C(=O)COc3ccc(S(=O)(=O)N4CCCCCC4)cc32)c(C)c1	·	·	-23%	0	?	·
O=C(NCCN1CCC(n2c(=O)[nH]c3ccccc32)CC1)c1ccc(Cl)c(Cl)c1	?	-85*	·	-15	·	18µM*
O=C(Nc1nnc(Cc2ccccc2)s1)C1CCN(C(=O)c2cccs2)CC1	·	·	-15%	·	-23%	·
Cc1ccc(C)c(NC(=O)CSc2nncn3c2cc2sccc23)c1	·	·	-19%	-11	-1%	·
O=C(CSc1nc2ncccc2[nH]1)Nc1c(F)cc(F)cc1Br	i	-58*	-33%	-3	2%	·
O=[N+]([O-])c1ccc(OCC(O)CN2CCN(c3ccccc3F)CC2)cc1 (configuration not stated)	i	-19	31%	59*	-3%	-6%
O=C(CCl)Nc1cn(-c2ccccc2)nc1-c1ccccc1	8.9µM*	-6	22µM*	0	?	·
CCOc1ccccc1NC(=S)N(Cc1cc2ccc(C)cc2[nH]c1=O)CC1CCCN1CC (configuration not stated)	?	?	-44%	-8	?	2%
COc1ccccc1OCCn1c(C(C)Oc2ccccc2)nc2ccccc21 (configuration not stated)	i	·	-46%	-3	11µM*	-32%
CCOC(=O)CS(=O)(=O)c1nc(-c2ccccc2)cc(C(F)(F)F)n1	i	-69*	-90%	-28	?	-32%
O=C(O)CC1S/C(=N/N=C/c2ccc(-c3ccccc3[N+](=O)[O-])o2)NC1=O (configuration not stated)	i	18	0%	-4	-9%	-17%
CC1CCN(S(=O)(=O)c2ccc3c(c2)CCN3C(=O)Nc2ccccc2Br)CC1	·	·	2%	-6	·	·
CN(C)CCCNC(=O)c1ccc(-c2nc(-c3ccc(Cl)cc3)cs2)cc1	20µM*	-8	16µM*	-3	?	?
SMILES	ATXN viability	DRD3 antagonist	HepG2 tox	D3 ag	TGFb SMAD3 inh	ATXN2 expr inh
CCc1nnc(NC(=O)c2ccc3c(c2)C(=O)N(C(C)(C)C)C3=O)s1	i	-24	1%	38*	10%	59%
Cc1c(C(=O)Nc2ccc(F)c(F)c2)oc2ccc(S(=O)(=O)N3CCC4(CC3)OCCO4)cc12	·	·	4%	31*	-15%	·
CCOC(=O)c1c(N)sc2c(NC(C)=O)cccc12	i	-81*	-1%	0	-16%	3%
COc1ccc2c(c1)CC(C(=O)NCCCN1CCN(c3ccc(F)cc3)CC1)CO2 (configuration not stated)	i	·	-20%	-16	-3%	-18%
CC(C)(C)Cc1c(-c2ccc(Cl)cc2)nc2c(Cl)cc(C(F)(F)F)cn12	i	0	-19%	37*	-13%	7%
NC(=O)CC(NC(=O)c1ccccc1)c1ccc(N2CCC(N3CCCC3)CC2)c([N+](=O)[O-])c1 (configuration not stated)	i	-23	-2%	-3	1%	4%
Nc1ccc(S(=O)(=O)N2CCc3ccccc32)cc1	i	-23	-1%	-7	19%	-14%
O=[N+]([O-])c1ccc(Oc2ccc(N=C=S)cc2)cc1	?	·	·	3	·	·
O=[N+]([O-])c1ccc(O)c2cccnc12	?	-26	-2%	-3	-2%	-5%
COc1ccccc1N1CCN(CCC(=O)Nc2cccc(F)c2)CC1	?	-111*	-13%	-24	-23%	-8%
O=C(Nc1ccccc1-c1ccccc1)NC1CC2CCCC(C1)N2Cc1ccc(F)cc1 (configuration not stated)	?	-101*	-15%	-8	-5%	-25%
CCOC(=O)c1cc2c(=O)n3ccccc3nc2n(Cc2ccco2)c1=NC(=O)c1cccc(F)c1	·	·	-25%	-5	26%	?
Cc1cc(C=O)cc(C)c1[N+](=O)[O-]	·	·	-4%	·	-17%	·
C/C(=N\NS(=O)(=O)c1ccc(Cl)c([N+](=O)[O-])c1)c1cc2ccccc2o1	i	-98*	-3%	3	7%	-3%
Cc1nn(C)cc1/C=C1\SC(=S)NC1=O	?	-70*	-1%	0	3%	69%
Nc1ccc2cc3ccc(N)cc3nc2c1	?	·	·	12	·	2.5µM*
O=C(C=Cc1c(C(=O)O)[nH]c2cc(Cl)cc(Cl)c12)Nc1ccccc1	·	·	·	·	·	7%
COc1ccc(S(=O)(=O)NCCc2sc3nc(-c4ccc(C)cc4)nn3c2C)cc1C	·	·	-27%	-6	?	·
O=c1c2cc(F)ccc2sn1-c1ccc(F)cc1	·	2	-56%	-2	16µM*	?
COc1ccccc1C1CCN(Cc2c(C)[nH]c3ccccc23)CC1	i	-89*	-47%	-18	?	?
Cn1c(=O)[nH]c(=O)c2c1nc(Br)n2CCOc1ccccc1	i	-53*	-28%	4	-11%	-5%
